Shown are actives, neighbours in structure and some others; about 19% of the full set was active somewhere.
IL1B secr inh: inflammasome signaling inhibition, IL-1 beta readout; activity change, % at 57.5 µM; 360,000 compounds, 4.7% hits; AID 743279; THP-1 LPS/ATP IL-1B secretion, AlphaLISA, 16 h; hits give low values; in the data active = activity change below about -50%; inconclusive = mostly about -30% to -49%
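Secreted IL-1B measured by AlphaLISA bead assay after 16 h compound exposure of THP-1 cells; compounds (final up to 57.5 uM) added 1 h before LPS (250 ng/mL) and ATP (1.25 mM) stimulation; lower signal means less secretion.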
HepG2 tox: kills HepG2 cells in TGF-b inhibitor counter-screen; HepG2 CAGA-GFP viability, ATP luminescence, 18 h; Potency, µM (titrated, usually from 46.1 µM), usual class: cytotoxic; 410,000 compounds, 0.76% hits; AID 588856
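HepG2 CAGA-GFP cells (1000/well, DMEM with 1% FBS) received compound, then TGF-beta at 500 pg/mL final, and were incubated 18 hours at 37 degrees C. Viability was read by CellTiter-Glo luminescence. Media-only wells were set as complete cell-killing and DMSO as no toxicity.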
TDP1 cell noCPT: qHTS for Inhibitors of human tyrosyl-DNA phosphodiesterase 1 (TDP1): qHTS in cells in absence of CPT; DT40 Tdp1-/- hTDP1 cells, no CPT, ATP luminescence, 48 h; Potency, µM (doses to about 46.2 µM), most hits filed as inhibitors; 420,000 compounds, 15% hits; note: nearly all actives have a fitted effect of over 55% in size
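Seeded 400 DT40-hTDP1 cells/well (vehicle DMSO, no 20 nM CPT); pinned compounds; ≥48 hr at 37 °C; CellTiter-Glo luminescence as viability measure.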
TGFb SMAD3 inh: TGF-b pathway inhibition | 410,000 compounds, 1.2% hits | Potency, µM (titrated, usually from 46.1 µM), actives largely listed as inhibitors | HepG2 CAGA-GFP TGF-b/SMAD3 reporter, GFP fluorescence, 18 h; TGF-beta stimulated, 500 pg/mL final; note: nearly all actives have a fitted effect of over 65% in size
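Inhibition of TGF-beta-driven CAGA-GFP reporter expression in HEPG2 cells is measured by cellular GFP fluorescence after 18 h stimulation with 500 pg/mL recombinant TGF-beta in 1% FBS medium at 37 degrees C.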
DT40 TDP1 CPT: DT40-hTDP1 cell growth loss with CPT; chicken DT40 Tdp1-/-;hTDP1 cells + 20 nM CPT, ATP luminescence, 48 h; Potency, µM (doses to about 46.2 µM), most hits filed as inhibitors; 420,000 compounds, 12% hits; note: nearly all actives have a fitted effect of over 55% in size
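Chicken DT40 Tdp1-/- cells complemented with human TDP1, 400 cells/well, exposed to compounds plus 20 nM camptothecin for at least 48 h at 37 C; viability read as ATP content by CellTiter-Glo luminescence.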
TDP1 block: blocks human tyrosyl-DNA phosphodiesterase 1; Q9NUW8; recombinant TDP1, AlphaScreen DNA substrate cleavage; Potency, µM (series often up to 130 µM), most hits filed as inhibitors; 350,000 compounds, 0.28% hits; AID 485290; note: nearly all actives have a fitted effect of over 40% in size
Target sequence (Q9NUW8 whole entry, looked up): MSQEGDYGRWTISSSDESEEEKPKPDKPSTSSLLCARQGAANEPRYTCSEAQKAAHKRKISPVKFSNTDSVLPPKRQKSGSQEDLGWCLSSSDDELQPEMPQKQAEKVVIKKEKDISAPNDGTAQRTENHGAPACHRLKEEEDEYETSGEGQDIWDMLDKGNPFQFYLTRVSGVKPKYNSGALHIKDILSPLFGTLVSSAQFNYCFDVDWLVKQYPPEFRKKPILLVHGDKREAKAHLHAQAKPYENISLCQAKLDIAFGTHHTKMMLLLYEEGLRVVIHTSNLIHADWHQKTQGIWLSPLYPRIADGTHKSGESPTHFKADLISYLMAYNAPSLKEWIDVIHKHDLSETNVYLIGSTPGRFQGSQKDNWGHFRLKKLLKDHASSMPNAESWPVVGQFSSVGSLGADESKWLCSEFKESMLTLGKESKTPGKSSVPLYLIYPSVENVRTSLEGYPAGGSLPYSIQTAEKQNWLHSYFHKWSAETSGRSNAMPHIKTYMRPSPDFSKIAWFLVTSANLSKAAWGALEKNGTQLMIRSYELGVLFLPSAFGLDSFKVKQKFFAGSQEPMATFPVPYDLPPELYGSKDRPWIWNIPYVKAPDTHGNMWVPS
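Tdp1 1 nM final; 15 min RT w/ cpd; substrate 15 nM, 5 min; beads 10 ug/ml, 10 min; AlphaScreen read. Neg ctrl: no enzyme.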
Of the large screens only hits and unclear results are named; the others gave an inactive call. Unless noted, calls come from the whole dose curve; as a rule, active = well fitted curve in the direction sought with a large enough effect; inconclusive = small, poorly fitted or top-dose-only effect, or another doubt; inactive = no such curve, though single readings can be large; an effect the other way counts as inactive or inconclusive.

O=C1c2oc3ccccc3c(=O)c2C(c2cccc(Br)c2)N1c1ccccn1 (centres undefined)	TDP1 cell noCPT 16.4µM, DT40 TDP1 CPT inconclusive (no result: IL1B secr inh)
COc1ccc(C)cc1NC(=O)C(=O)NCc1ccncc1	none
Cc1ccc(NC(=O)N2CC3CCCN3c3ccccc32)cc1Cl (centres undefined)	TDP1 cell noCPT 16µM, DT40 TDP1 CPT inconclusive (no result: IL1B secr inh)
CCN1C(=O)[C@@H]2[C@@H](c3ccc(SC4CCCCC4)cc3)N3CCC[C@@]3(C(=O)OC)[C@@H]2C1=O	TDP1 cell noCPT 21µM, DT40 TDP1 CPT inconclusive
CCOC(=O)C1CCCC12Nc1cccc3cccc(c13)N2 (centres undefined)	TDP1 cell noCPT 15µM, DT40 TDP1 CPT 18µM (no result: TDP1 block)
COc1cccc(C(=O)N2CCN(c3ccc(N4CCOCC4)nn3)CC2)c1	none (no result: TDP1 block)
COc1cc(=O)n2c(c1C(=O)NC(C)c1ccco1)CCN(C(=O)c1[nH]c(C)cc1C)CC2 (centres undefined)	none (no result: IL1B secr inh, HepG2 tox, TGFb SMAD3 inh, TDP1 block)
CCOC(=O)C(C)Oc1ncnc2cccc(F)c12 (centres undefined)	none
CN1C(=O)c2c(sc3c2CC(C)(C)SC3)N2CCN=C12	TDP1 cell noCPT 21µM, TGFb SMAD3 inh inconclusive, DT40 TDP1 CPT 21µM
CCCNC(=O)C(Cc1ccccc1)NC(=O)c1cccc([N+](=O)[O-])c1 (centres undefined)	none
CCOCCOC(=O)Cn1cnc2scc(-c3ccc(C)cc3)c2c1=O	none
CCOC(=O)Cc1nnc(NC(=O)C(CC)Sc2nc(C)cc(=O)[nH]2)s1 (centres undefined)	TDP1 cell noCPT 16µM, DT40 TDP1 CPT inconclusive
N=c1c(C(=O)NCCN2CCOCC2)cc2c(=O)n3ccccc3nc2n1Cc1ccc(F)cc1	IL1B secr inh inconclusive, DT40 TDP1 CPT inconclusive
CCN(CC)c1ccc(C(=O)OCC(=O)Nc2cccc(S(=O)(=O)NC3=NCCCCC3)c2)cc1	TDP1 cell noCPT 18µM, DT40 TDP1 CPT inconclusive
CCCOc1ccc(C(=O)NNC(=S)NC(=O)c2cccs2)cc1	TDP1 cell noCPT 18µM, DT40 TDP1 CPT 23µM
COCCc1ccc(OC2(C)CCN(Cc3cccc(OC)c3OC)C2)cc1 (centres undefined)	DT40 TDP1 CPT inconclusive (no result: TDP1 block)
Clc1ccc(/C=N/Nc2nnc(-c3ncc[nH]3)c3ccccc23)cc1	TDP1 cell noCPT 21µM, DT40 TDP1 CPT inconclusive
N[C@@H](CO)C(=O)O	none (no result: IL1B secr inh, HepG2 tox, TGFb SMAD3 inh)
COc1ccc(C(=O)Nc2ccc3c(c2)CCCN3C(=O)c2cccs2)c(OC)c1	TDP1 cell noCPT 11.6µM, DT40 TDP1 CPT 8.2µM
COc1ccc(NC(=O)C2=C(C)Nc3ncnn3C2c2cccn2C)cc1 (centres undefined)	none (no result: IL1B secr inh)
Cc1ccc(-n2ncc(C(=O)NCC3CCN(C4CCCC4)C3)c2C2CCN(C(=O)OC(C)(C)C)CC2)cc1C (centres undefined)	IL1B secr inh inconclusive, DT40 TDP1 CPT inconclusive
Cc1ccc(N(CC(=O)N2CCN(c3ccc(Cl)cc3)CC2)S(=O)(=O)c2c(C)noc2C)cc1	TDP1 cell noCPT 23µM, TGFb SMAD3 inh inconclusive, DT40 TDP1 CPT inconclusive (no result: IL1B secr inh)
O=C(O)CCn1cnc2onc(-c3ccccc3Cl)c2c1=O	none (no result: IL1B secr inh)
C[C@H](c1ccccc1)N1C[C@@H](COCc2ccccc2)Oc2cc(N3CC[C@@H](N(C)C)C3)ccc2S1(=O)=O	TDP1 cell noCPT inconclusive, DT40 TDP1 CPT 18µM (no result: HepG2 tox, TGFb SMAD3 inh, TDP1 block)
O=C(Nc1cccc(F)c1)C1CCCN(S(=O)(=O)c2cccc3cccnc23)C1 (centres undefined)	TDP1 cell noCPT 23µM, TGFb SMAD3 inh inconclusive, DT40 TDP1 CPT 18µM
CN(N=Cc1ccccc1O)c1ccc2ccccc2n1	none (no result: TDP1 block)
